# Measurements from PubChem BioAssay (Tox21).
# Records with an inconclusive call do not appear. Entries that show only a call come without a potency. Activity calls are given as the source filed them. The call rests on the fitted dose curve. Where a SMILES comes first, the peptide text is derived from it. [ ]: non-standard residue; d: D form. pGlu = O=C1CC[C@@H](C(=O)O)N1
# Assay: qHTS assay to identify small molecule agonists of the progesterone receptor (PR) signaling pathway - cell viability counter screen (AID 1346799); further: nearly all actives have a fitted effect of over 45% in size
# Details: PR-UAS-bla HEK293T viability, CellTiter-Glo luminescence, 16 h; series mostly up to 92.4 µM
# Excerpt: National Center for Advancing Translational Sciences [NCATS]
# NIH Chemical Genomics Center [NCGC]
# U.S. Environmental Protection Agency [EPA]
# National Institutes of Environmental Health Sciences [NIEHS]
# National Toxicology Program [NTP]
# U.S. Food and Drug Administration [FDA]
# Progesterone receptor (PR), a nuclear hormone receptor, plays an important role in development, metabolic homeostasis and reproduction. It is activated by the steroid hormone progesterone. Endocrine disrupting chemicals (EDCs) and their interactions with steroid hormone receptors like PR causes disruption of normal endocrine function. To identify the compounds that stimulate PR signaling, a PR-UAS-bla GripTite cell line i.e. PR-UAS-bla HEK293T (Invitrogen, Carlsbad, CA, USA) containing a beta-lactamase reporter gene under the control of an UAS response element was used to screen Tox21 10K compound library. The cytotoxicity of the Tox21 compound library against the PR-bla cell line was tested in parallel by measuring the cell viability using CellTiter-Glo assay in the same wells.
# Tox21 Assay Protocol Summary:
# PR-UAS-bla HEK293T cells were dispensed at 3,000 cells/5 uL of assay medium containing 2% charcoal stripped FBS per well into black wall/clear-bottom 1536-well plates using a Multidrop Combi (ThermoFisher Scientific, Waltham, MA) dispenser. After the assay plates were incubated at a 37C and 5% CO2 for 6 hr, 23 nL of compounds dissolved in DMSO, positive controls or DMSO only was transferred to the assay plate by a Pintool station (Kalypsys, San Diego, CA). The plates were incubated at 37C and 5% CO2 for 16 hr. Then 1 uL of LiveBLAzer B/G FRET substrate was added using a Flying Reagent Dispenser (FRD, Aurora Discovery, San Diego, CA), the plates were incubated at room temperature for 2 hours, and fluorescence intensity was measured by an Envision plate reader (PerkinElmer, Shelton, CT). For cell viability readout that measures cytotoxicity, 4 uL/well of CellTiter-Glo reagent was added into the assay plates using a FRD. After 30 min incubation at room temperature, the luminescence intensity in the plates was measured using a ViewLux (PerkinElmer) plate reader.
# Potency means the concentration at half of the fitted maximal effect.
row,Compound,Potency
1,O=C(O)CCSCCC(=O)O,inactive
2,Nc1ccn([C@@H]2O[C@H](CO)[C@@H](O)C2(F)F)c(=O)n1,inactive
3,CCNC(=O)[C@@H]1CCCN1C(=O)[C@H](CCCN=C(N)N)NC(=O)[C@H](CC(C)C)NC(=O)CNC(=O)[C@H](Cc1ccc(O)cc1)NC(=O)[C@H](CO)NC(=O)[C@H](Cc1c[nH]c2ccccc12)NC(=O)[C@H](Cc1cnc[nH]1)NC(=O)[C@@H]1CCC(=O)N1 ([pGlu]HWSYGLRP-NHEt),inactive
4,NO,inactive
5,C=C(C)C(=O)OCCOCCOCCOCCOC(=O)C(=C)C,inactive
6,Clc1cc(Cl)c(Cl)nc1Cl,inactive
7,CCCCCCCCCC[N+](C)(C)[O-],inactive
8,CCOc1c(N2CCOCC2)cnn(C)c1=O,inactive
9,CC12CCC(C(=O)C1=O)C2(C)C (stereo not given),inactive
10,NC(=O)Cc1cccc2ccccc12,inactive
11,O=C1NC(=O)C2CC=CCC12 (stereo not given),inactive
12,CCCCOCCOC(=O)COc1cc(Cl)c(Cl)cc1Cl,inactive
13,CCC(C)(CCCC(C)C)OC(C)=O (stereo not given),inactive
14,Cc1onc(-c2c(Cl)cccc2Cl)c1C(=O)Cl,inactive
15,O=CN(CCO)CCO,inactive
16,O=S(=O)(O)c1cccc(S(=O)(=O)O)c1,inactive
17,Nc1c2c(nc3c1CCC3)CCCC2,inactive
18,CN(C)CCCCCCN(C)C,inactive
19,c1ccc2sc(SN3CCOCC3)nc2c1,inactive
20,O=C(CO)[C@@H](O)[C@H](O)[C@H](O)CO,inactive

row,Compound,Potency
1,C=COC(=O)C(C)(CC)CCC(C)C (stereo not given),inactive
2,CCOCC(C)O (stereo not given),inactive
3,CC1=NS(=O)(=O)c2cc(Cl)ccc2N1,inactive
4,NCCCC(N)(C(=O)O)C(F)F (stereo not given),inactive
5,CN(C)CCN(C)CCN(C)C,inactive
6,CC[C@H]1OC(=O)[C@H](C)[C@@H](O[C@H]2C[C@@](C)(OC)[C@@H](O)[C@H](C)O2)[C@H](C)[C@@H](O[C@@H]2O[C@H](C)C[C@H](N(C)C)[C@H]2O)[C@](C)(OC)C[C@@H](C)C(=O)[C@H](C)[C@@H](O)[C@]1(C)O,inactive
7,CCOC(=O)c1cnc2c(cnn2CC)c1NN=C(C)C,inactive
8,O=[N+]([O-])c1cncn1CCN1CCOCC1,inactive
9,NC(=O)N1c2ccccc2CC(=O)c2ccccc21,inactive
10,CC(C)C(=O)OC(=O)C(C)C,inactive
11,Nc1ccncc1N,inactive
12,NC(CCC(=O)O)C(=O)O (stereo not given),inactive
13,CCCCCC(C)N (stereo not given),inactive
14,C=CCCC(=O)O,inactive
15,CCN(C=O)CC,49.8 µM (active)
16,CCCCOCCOC(=O)CCCCCCCCC(=O)OCCOCCCC,inactive
17,CCC(C)(CN(C)C)OC(=O)c1ccccc1 (stereo not given),inactive
18,CC1(C)[C@@H]2CC[C@@]1(C)[C@H](O)C2,inactive
19,CCOC(=O)C(=O)CCCCCCl,inactive
20,CN(C)CCCN(C)CCCN(C)C,inactive
